{"source": "PubChem BioAssay AID463173", "about": "(ICCB-Longwood Screening Facility, Harvard Medical School, 2010)", "note": "About 4,300 (8.3%) of roughly 52,000 compounds were called active. The list comes from a sample in which actives are over-represented; it also holds similar structures and randomly drawn compounds. Unmarked numbers belong to inactive results. Rule as the data show it: active = survival mostly below about 52% (no sharp cut-off); inactive = mostly above about 56%."}
{"tested_on": "DeltatarO mutant", "test": "S. aureus survival, RN4220 and DeltatarO strains – OD600, teichoic acid synthesis inhibitors, primary screen (AID 463173)", "conditions": "S. aureus RN4220 wild type/DeltatarO growth, OD600, 18 h, stronger effect = lower value, screened at 18.75 µg/mL (by protocol)"}
{"smiles": "COc1ccc(-c2nc3ccc(NS(C)(=O)=O)cc3o2)cc1", "survival": "77%"}
{"smiles": "Cc1ccc(/C=C(\\C#N)C(=O)NC2CCCCCC2)o1", "survival": "92%"}
{"smiles": "CCOC(=O)c1cnc2ccccc2c1NCCCO", "survival": "104%"}
{"smiles": "O=C(NCCO)c1nc2ccccc2s1", "survival": "73%"}
{"smiles": "Cc1c(C(=O)N(Cc2ccco2)Cc2ccccc2Cl)oc2ccc(F)cc12", "survival": "42% (active)"}
{"smiles": "CCOc1ccc(CCNC(=O)c2cccc(-n3c(C)nc4cccnc43)c2C)cc1", "survival": "79%"}
{"smiles": "CCc1ccc(CNC(=O)c2ccc(-c3nc(CSc4ccc(C)cc4)c(C)o3)cc2)cc1", "survival": "67%"}
{"smiles": "CCCCOc1ccccc1NC(=O)Cn1c(-c2cncs2)nc2ccccc21", "survival": "49% (active)"}
{"smiles": "CCOc1ccc(NC(=O)CSC2=Nc3ccccc3C3=NC(CC(=O)NCc4ccco4)C(=O)N23)cc1", "note": "(centres undefined)", "survival": "69%"}
{"smiles": "O=C1CC(c2nc3ccccc3n2CCCOc2ccccc2)CN1c1ccc(F)cc1", "note": "(centres undefined)", "survival": "97%"}
{"smiles": "C=CCNCc1cc2cc(OCC)ccc2[nH]c1=O", "survival": "97%"}
{"smiles": "Cc1ccc(Cl)cc1NC(=O)Cn1c(=O)c(CNc2ccccc2)cc2cc3c(cc21)OCCO3", "survival": "95%"}
{"smiles": "CC(=O)c1ccc(NC(=O)c2cc3c(=O)oc4ccc(C)cc4c3s2)cc1", "survival": "106%"}
{"smiles": "Cc1ccc(C(=O)Nc2nc3nc(C)cc(=O)n3[nH]2)cc1", "survival": "91%"}
{"smiles": "Cc1ccc(C(=O)Nc2ccc(C(=O)OCc3cc(=O)n4c5c(sc4n3)CCCC5)cc2)cc1", "survival": "83%"}
{"smiles": "Cc1ccc(Cl)cc1NC(=O)C(C)n1nnc2sc(-c3ccccc3)cc2c1=O", "note": "(centres undefined)", "survival": "59%"}
{"smiles": "Fc1ccc(Nc2nc(SCc3ccc(Cl)cc3)nc3ccccc23)cc1", "survival": "92%"}
{"smiles": "CCOc1ccc(-c2cnc(NCc3ccc(C(F)(F)F)cc3)n2C)cc1", "survival": "-3% (active)"}
{"smiles": "Cc1cc(C(=O)Nc2cccc(C)c2C)c2c(C)nn(-c3cccc(F)c3)c2n1", "survival": "94%"}
{"smiles": "Nc1nc(N)nc(COc2ccccc2)n1", "survival": "102%"}
{"smiles": "CN(C)c1ccc(-c2nc3ccc(Cl)cn3c2Nc2ccc3c(c2)OCCO3)cc1", "survival": "143%"}
{"smiles": "COc1cc(C(=O)Nc2ccc(-c3nc4cc(C)c(C)cc4o3)cc2)cc(OC)c1OC", "survival": "59%"}
{"smiles": "Cc1ccc2c(CNCCc3ccco3)c(C(=O)O)n(Cc3ccc(F)cc3)c2c1", "survival": "59%"}
{"smiles": "Cc1ccc(CN2C(=O)c3ccccc3Sc3ccc(C(=O)NCc4ccco4)cc32)cc1", "survival": "81%"}
{"smiles": "Cc1cc(C(=O)NCc2ccccc2Cl)c2c(C)nn(-c3cccc(F)c3)c2n1", "survival": "68%"}
{"smiles": "CCOc1cccc(C2c3c(oc4cc(C)c(C)cc4c3=O)C(=O)N2c2nc(C)c(C)s2)c1", "note": "(centres undefined)", "survival": "74% (active)"}
{"smiles": "Cc1cc2ncn(S(=O)(=O)c3ccc(S(=O)(=O)NCC4CCCO4)cc3)c2cc1C", "note": "(centres undefined)", "survival": "82%"}
{"smiles": "Cc1ccc(CSc2nc(N)cc(N)n2)cc1", "survival": "114%"}
{"smiles": "COc1ccccc1N1CCN(C(CNC(=O)C(=O)NCCCN(C)C)c2cccnc2)CC1", "note": "(centres undefined)", "survival": "61% (active)"}
{"smiles": "O=c1[nH]c2cc3c(cc2cc1CN(CCO)C(=S)Nc1cccc(Cl)c1)OCO3", "survival": "69%"}
{"smiles": "Cc1ccc(CNC(=O)Cn2c(=O)ccc3cc(S(=O)(=O)N4CCCC4)ccc32)cc1", "survival": "92%"}
{"smiles": "Cc1ccnc(NCc2cccc3ccccc23)c1", "survival": "93%"}
{"smiles": "CC(C)c1cc(C(=O)NCc2ccccc2)no1", "survival": "54%"}
{"smiles": "CCNC(=O)c1ccc(-n2c(-c3ccccc3)cc3c2CCCCC3)cc1", "survival": "43% (active)"}
